{"source": "PubChem BioAssay AID687014", "about": "(The Scripps Research Institute Molecular Screening Center, 2013)", "note": "About 6,800 (1.8%) of roughly 370,000 compounds were called active.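 Rule for the calls: active = activation above a cutoff set at the mean of all screened compounds plus 3 SD (cut at about 10% in these data); inactive = the rest.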 Many of the other results were omitted from the sample, so actives are more common in it than they were.", "data": [{"system": "Nuclear hormone receptor DAF-12 (Heterodera glycines), GAL4 fusion", "assay": "H. glycines DAF-12 receptor agonists, primary screen, cell-based, luminescence, HEK293, GAL4 fusion, UAS-luciferase (AID 687014);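 note: 0% = DMSO wells and 100% = sodium butyrate wells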", "conditions": "HEK293 GAL4-hgDAF12 UAS-luciferase reporter, agonist luminescence; at 6.8 µM; hits give high values; normalized to butyrate control", "values": [{"smiles": "N/C(=N\\OC(=O)CC1CCCCC1)c1ccccc1", "activation": "0.73% (inactive)"}, {"smiles": "CC(=O)c1cc(C#N)c(SCC(=O)Nc2nccs2)nc1C", "activation": "8.08% (inactive)"}, {"smiles": "Nc1[nH]c(C(=O)c2ccccc2)c(-c2ccncc2)c1C(=O)NCc1cccc2ccccc12", "activation": "-0.47% (inactive)"}, {"smiles": "C/C(=N\\NC(=O)c1ccoc1C)c1ccccc1O", "activation": "11.5% (active)"}, {"smiles": "Fc1ccc2nc(COCc3nc4ccc(F)cc4[nH]3)[nH]c2c1", "activation": "0.86% (inactive)"}, {"smiles": "COc1ccc(C(=O)Nc2ccnn2C2CCN(Cc3ccncc3)CC2)cc1", "activation": "-1.76% (inactive)"}, {"smiles": "CCC(=O)OCCCN1C(=O)CCC12CCC(c1ccccc1)CC2", "note": "(centres undefined)", "activation": "-0.73% (inactive)"}, {"smiles": "C(=N\\Nc1ccc2ccccc2n1)/c1ccc2c(c1)OCO2", "activation": "11.2% (active)"}, {"smiles": "O=C(NC1CCCC1)C(c1ccccn1)N(C(=O)c1csnn1)C1CCCC1", "note": "(centres undefined)", "activation": "-0.77% (inactive)"}, {"smiles": "O=C(Nc1ccc2ccccc2c1)Nc1ccc2snnc2c1", "activation": "1.18% (inactive)"}, {"smiles": "Cc1ccccc1Nc1nc(N)nc(CSc2nnc3ccccn23)n1", "activation": "-2.26% (inactive)"}, {"smiles": "CC(Sc1nnc(Cc2ccc([N+](=O)[O-])cc2)o1)C(N)=O", "note": "(centres undefined)", "activation": "-0.65% (inactive)"}, {"smiles": "CC(=O)Nc1cccc(-c2csc(Nc3cccc(C)n3)n2)c1", "activation": "16.6% (active)"}, {"smiles": "CCOC(=O)c1nnn(CC(=O)Nc2cccc(F)c2)c1C(=O)OCC", "activation": "-0.57% (inactive)"}, {"smiles": "N[C@@H](Cc1ccccc1)C(=O)N1CCOCC1", "activation": "0.96% (inactive)"}, {"smiles": "O=C(CSc1nnc(-c2ccccn2)n1-c1ccccc1)Nc1ccc2cn[nH]c2c1", "activation": "6.78% (inactive)"}, {"smiles": "O=C(CCCCCN1C(=O)C2C3C=CC(C3)C2C1=O)Nc1ccccc1", "note": "(centres undefined)", "activation": "8.92% (inactive)"}, {"smiles": "O=C(NC(=O)c1ccccc1)Nc1ccccc1O", "activation": "13.8% (active)"}, {"smiles": "CCOC(=O)[C@@]12CN(C(=O)OC(C)(C)C)CC=C1N(Cc1ccc(OC)cc1)C(=O)[C@H]2CC(=O)NCc1ccc(OC)c(OC)c1", "activation": "-0.18% (inactive)"}, {"smiles": "NS(=O)(=O)c1ccc2nc(NC(=O)C3=COCCO3)sc2c1", "activation": "12.8% (active)"}, {"smiles": "COc1cc(/C=C(\\C#N)c2nc3c(s2)CC(C)CC3)ccc1O", "note": "(centres undefined)", "activation": "13.1% (active)"}, {"smiles": "Cc1csc(NC(=O)Nc2ccccc2[N+](=O)[O-])n1", "activation": "25.4% (active)"}, {"smiles": "Cc1cc(OCc2cc(C(=O)NCc3cc(C(C)C)no3)no2)cc(C)c1Cl", "activation": "15.1% (active)"}, {"smiles": "O=C(CSc1nnc(-c2cccc(Cl)c2)n1Cc1ccco1)Nc1ccc(OCc2ccccc2)cc1", "activation": "-1.62% (inactive)"}, {"smiles": "OCCN1CCN(c2ncnc3c2ncn3[C@H]2CN(Cc3ccco3)C[C@@H](CO)O2)CC1", "activation": "0.95% (inactive)"}, {"smiles": "CCOc1cccc(C(=O)Nc2cnn(Cc3ccccc3)c2)c1", "activation": "2.99% (inactive)"}, {"smiles": "CCC(CO)Nc1cccc2c1S(=O)(=O)N(Cc1cn(Cc3ccccc3C(F)(F)F)nn1)Cc1ccccc1O2", "note": "(centres undefined)", "activation": "0.2% (inactive)"}, {"smiles": "CC1=C(C(=O)NC2CC(C)(C)Cc3c2cnn3-c2ccc(C)cc2)OCCO1", "note": "(centres undefined)", "activation": "-2.28% (inactive)"}, {"smiles": "COc1ccc(-c2onc(C)c2-c2ccc3c(c2)OCCO3)c(O)c1", "activation": "-2.49% (inactive)"}, {"smiles": "Cc1cc(F)ccc1N1CCC(N2CCN(C)C(CCO)C2)CC1", "note": "(centres undefined)", "activation": "1.51% (inactive)"}, {"smiles": "COc1cc(C(=O)Nn2c(O)c(C3=c4ccccc4=NC3=O)sc2=S)ccc1O", "activation": "5.04% (inactive)"}, {"smiles": "Cc1sc(NC(=O)c2ccc3ncsc3c2)c(C(N)=O)c1C", "activation": "8.75% (inactive)"}, {"smiles": "O=S1(=O)c2ccc(Br)cc2OC[C@@H](Cc2ccccc2)N1Cc1cn(Cc2ccco2)nn1", "activation": "-2.95% (inactive)"}, {"smiles": "COc1cccc(-c2nc(CS(=O)(=O)CC(=O)NCCc3ccc(OC)c(OC)c3)c(C)o2)c1", "activation": "0.2% (inactive)"}, {"smiles": "CC1CCN(C(=S)c2ccc(-c3ccc(Cl)cc3Cl)o2)CC1", "activation": "-2.32% (inactive)"}, {"smiles": "CC(CNC(=O)c1ccc(Br)o1)NC(=O)c1ccc(Br)o1", "note": "(centres undefined)", "activation": "-3.41% (inactive)"}, {"smiles": "COc1ccc2cc(C(=O)C3CCCN(C(=O)c4sc(C)nc4C)C3)ccc2c1", "note": "(centres undefined)", "activation": "-1.02% (inactive)"}, {"smiles": "Nc1ncnc2c1ncn2C1OC(CO)CC1O", "note": "(centres undefined)", "activation": "-1.31% (inactive)"}, {"smiles": "Cc1ccccc1NC(=O)COC(=O)c1ccc(Sc2ncn[nH]2)c([N+](=O)[O-])c1", "activation": "1.49% (inactive)"}, {"smiles": "CS(=O)(=O)Nc1ccc(C(=O)N2CCCC2)cc1", "activation": "-0.04% (inactive)"}, {"smiles": "CC(C)(C)c1ccc(C(=O)Nc2cc(Cl)c(Br)cc2C(=O)O)cc1", "activation": "-1.36% (inactive)"}, {"smiles": "COC(=O)[C@]12C[C@H](CC(=O)N3CCN(C(=O)C4CC4)CC3)C(=O)N(Cc3ccc4c(c3)OCO4)C1=C[C@H](C(C)(C)C)O[C@@H]2C", "activation": "0.51% (inactive)"}, {"smiles": "O=C(c1cc(C2CCCCN2S(=O)(=O)c2ccccc2)on1)N1CCOCC1", "note": "(centres undefined)", "activation": "1.09% (inactive)"}, {"smiles": "CCn1c2ccc(F)cc2c2nnc(SCCN3CCOCC3)nc21", "activation": "0.7% (inactive)"}, {"smiles": "CCCCOc1ccc(-c2nnc(-c3ccco3)o2)cc1", "activation": "11.3% (active)"}, {"smiles": "Cc1cc(N=Nc2ccc3ccccc3c2)ccc1O", "activation": "15.6% (active)"}, {"smiles": "O=C(O)Cn1cnc2c(NCc3ccccc3)ncnc21", "activation": "1.82% (inactive)"}, {"smiles": "Cc1cc(C)n2ncc(C(=O)Nc3ccc4c(c3)OCCO4)c2n1", "activation": "4.4% (inactive)"}, {"smiles": "COc1ccc(-c2nc3n(c2Br)CCC3)cc1", "activation": "5.25% (inactive)"}, {"smiles": "CCCN(CCC)C(=O)C1c2ccccc2Oc2ccccc21", "activation": "-0.5% (inactive)"}, {"smiles": "Cc1ccc(NC(=O)c2sccc2C)cc1[N+](=O)[O-]", "activation": "14.2% (active)"}, {"smiles": "CCCCOCC1CN(CCCC)S(=O)(=O)c2c(Oc3ccc(F)cc3)cccc2O1", "note": "(centres undefined)", "activation": "3.59% (inactive)"}, {"smiles": "CCOC(=O)C(=O)N(Cc1ccccc1)c1ccccc1C(=O)Nc1cc(OC)ccc1OC", "activation": "-2.17% (inactive)"}, {"smiles": "COc1cc(NC(=O)CN(C)S(=O)(=O)c2ccc3nc(C)sc3c2)cc(OC)c1", "activation": "-1.83% (inactive)"}]}]}
